In the supplement of paper PMC13392028:
Over roughly 4,100 sequences, “RBNS R-value (6-mer enrichment in protein-bound RNA vs input library)” has its median near 0.96; the highest 2% begin near 2.4. The entries come from a sample that favours the highest values as a whole.

Test system: PyIESI-1 RRM domain (Plasmodium yoelii PY17X_0911200 aa 795-956, GST fusion)
Assay: RBNS R-value (6-mer enrichment in protein-bound RNA vs input library) (ratio); higher = stronger binding preference; the methods of the paper give 50 / 100 / 500 nM protein instead
Protocol: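 RNA Bind-n-Seq: recombinant GST-tagged IESI-1 RRM domain was incubated at room temperature with a random 40-nt in vitro transcribed RNA library at 250, 500 or 1000 nM protein. Bound RNA was pulled down on glutathione beads and sequenced. R-value is the enrichment of each 6-mer in the bound RNA relative to the input library. Each 6-mer sits inside the random 40-mer context, not as an isolated oligo. Values are replicate 1 only.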

Sequence | RBNS R-value (protein concentration: 250 nM) | RBNS R-value (protein concentration: 500 nM) | RBNS R-value (protein concentration: 1000 nM)
AGCCUU | 0.931 | 0.961 | 0.982
GAUUUC | 3.38 | 3.2 | 3.32
CCGGCG | 1.06 | 1.09 | 1.08
UGGGUA | 0.987 | 1.02 | 0.989
GUACUA | 0.638 | 0.638 | 0.595
GAAUGA | 2.5 | 2.31 | 2.3
CGUACU | 0.773 | 0.765 | 0.73
AGAUAA | 0.936 | 1 | 1.02
GCCAGU | 0.86 | 0.901 | 0.892
GGGCAC | 1.06 | 1.04 | 1.06
CGAUUG | 2.25 | 2.18 | 2.2
UGGAUC | 0.876 | 0.876 | 0.852
GAUUGU | 1.51 | 1.5 | 1.51
CGGUGA | 1.36 | 1.39 | 1.35
AUGAAG | 1.53 | 1.51 | 1.47
GAUCAG | 1.21 | 1.23 | 1.26
GGAUAC | 0.904 | 0.919 | 0.891
GCUACG | 0.896 | 0.915 | 0.905
AAUGCG | 0.941 | 0.968 | 0.97
UAUUCA | 0.554 | 0.565 | 0.571
AGUGAC | 1.01 | 1.04 | 1.02
UUAGCC | 0.885 | 0.907 | 0.915
GUCUGG | 0.813 | 0.839 | 0.796
UGUGAG | 1.11 | 1.1 | 1.05

Sequence | RBNS R-value (protein concentration: 250 nM) | RBNS R-value (protein concentration: 500 nM) | RBNS R-value (protein concentration: 1000 nM)
UGCUUU | 1.1 | 1.15 | 1.18
AAAUGC | 0.942 | 0.952 | 0.985
AAUGGU | 0.878 | 0.894 | 0.881
UCCGUG | 1.12 | 1.15 | 1.16
UUGAGU | 1.03 | 1.07 | 1.03
AUUUGG | 1.56 | 1.52 | 1.53
UCCCAA | 0.972 | 0.967 | 0.987
GAUUUU | 3.71 | 3.43 | 3.56
UAUGUG | 0.924 | 0.971 | 0.978
CACGAU | 1.8 | 1.82 | 1.95
GCGAUC | 1.09 | 1.12 | 1.13
CGAUGA | 3.48 | 3.36 | 3.47
CAUUGC | 1.1 | 1.11 | 1.11
AUGAUC | 2.74 | 2.71 | 2.97
UUGAUG | 7.94 | 6.95 | 6.96
AAUUGA | 2.42 | 2.26 | 2.31
UCGAAU | 0.871 | 0.871 | 0.846
CAGCGU | 0.779 | 0.809 | 0.78
UCGUGG | 0.808 | 0.811 | 0.782
AAUUUC | 1.1 | 1.11 | 1.15
UAUGAU | 4.89 | 4.59 | 4.9
GGGCCG | 1 | 1.01 | 0.999
CUUGAU | 4.89 | 4.7 | 4.93
GAUUGC | 3.17 | 2.85 | 2.87
